High-throughput results deposited in PubChem by National Center for Advancing Translational Sciences (NCATS).
Only some compounds are listed: those with a hit (about 3.6% of all), similar ones and a draw of the others.
VDR inh: blocks the human vitamin D receptor; P11473; VDR-SRC2-3 peptide fluorescence polarization, 2 h; Potency, µM, for the others: max response, negative = inhibition, hits mostly inhibitors; 400,000 tested, 0.93% active; AID 504847; note: potency is the fitted concentration of half-maximal effect; % is set by controls: 0 for no effect and ±100 for the full control effect
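Reagent solutions, kept cold and dark, are dispensed first; compounds are then pinned in at 23 nl, plates briefly spun, and incubated 2 h at ambient temperature. Inhibition of VDR–SRC2-3 peptide binding is read by fluorescence polarization.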
Rango dissoc inh: prevents RanGTP from dissociating the Rango-importin beta complex; O95149+P62826; Biochemical FRET Rango-importin beta, RanGTP-induced dissociation; Potency, µM (titrated, usually from 46.1 µM), for inactives: at the highest dose activity change, negative = inhibition; 340,000 tested, 0.071% active; AID 540253; calls by dose curve; note: potency is the fitted concentration of half-maximal effect; % of control where 0% means no effect; nearly all actives have a fitted effect of over 45% in size
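Recombinant Rango FRET biosensor (EYFP–snurportin 1 IBB–cerulean CFP10) at 0.1 uM premixed with 0.25 uM importin beta in PBS, 1 mM DTT, 0.02% Tween-20, 0.1% BSA. Compound added 5 min; RanGTP-RCC1 (0.6 uM Ran, 2 mM GTP, 0.2 uM RCC1) then triggers release, read at 45 min.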
Rango-impB inh: inhibitors of Rango-importin beta complex formation | Q14974 | Rango CFP/YFP FRET sensor + importin beta, 45 min | Potency, µM (highest dose often 92.2 µM), for the others: top-dose inhibition of complex formation | 340,000 tested, 0.031% active | AID 540263; calls by dose curve;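 note: potency is the fitted concentration of half-maximal effect; 0% = DMSO wells and 100% = buffer wells lacking importin beta; nearly all actives have a fitted effect of over 15% in size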
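FRET biosensor Rango (snurportin 1 IBB between N-terminal EYFP and C-terminal Cerulean), 50 nM in PBS/1 mM DTT/0.02% Tween-20/0.1% BSA, preincubated 5 min RT with compound; 0.125 microM importin beta added, 45 min RT, CFP/YFP FRET ratio read.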
PLK1 PBD block: inhibitors of human PLK1 polo-box domain binding. Plk1 PBD binding of FITC phosphopeptide, fluorescence polarization. Potency, µM, for the others: max response, negative = inhibition, most hits filed as inhibitors. 360,000 tested, 2.8% active. AID 720504; note: potency is the fitted concentration of half-maximal effect; series mostly up to about 57 µM; % is set by controls: 0 for no effect and ±100 for the full control effect; nearly all actives have a fitted effect of over 65% in size
Target sequence (P53350 whole entry, looked up, the tested form may be a part): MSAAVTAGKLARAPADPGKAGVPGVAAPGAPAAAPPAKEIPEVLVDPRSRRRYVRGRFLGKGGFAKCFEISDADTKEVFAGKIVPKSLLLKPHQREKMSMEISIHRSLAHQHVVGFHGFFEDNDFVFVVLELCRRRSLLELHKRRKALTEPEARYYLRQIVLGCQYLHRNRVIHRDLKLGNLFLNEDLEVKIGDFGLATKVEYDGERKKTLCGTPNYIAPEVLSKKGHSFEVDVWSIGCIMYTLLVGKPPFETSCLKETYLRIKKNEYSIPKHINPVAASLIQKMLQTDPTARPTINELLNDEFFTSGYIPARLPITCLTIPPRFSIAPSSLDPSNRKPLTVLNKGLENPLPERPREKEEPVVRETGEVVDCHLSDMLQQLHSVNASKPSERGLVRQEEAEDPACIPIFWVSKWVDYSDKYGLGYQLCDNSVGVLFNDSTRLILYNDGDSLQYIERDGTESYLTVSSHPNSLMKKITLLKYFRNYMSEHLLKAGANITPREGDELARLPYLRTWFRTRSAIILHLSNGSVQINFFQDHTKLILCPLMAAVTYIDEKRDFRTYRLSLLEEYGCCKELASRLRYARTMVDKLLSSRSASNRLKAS
PI5P4Ka inh: PI5P4K alpha (human) kinase inhibition | 330,000 tested, 1.2% active | PI5P4Kalpha enzyme, ADP-Glo luminescence, 60 min; active compounds read low | P48426 | max response, %; active = max response of -50% or lower; inconclusive = between -30% and -50%; inactive = -30% or higher; note: value at the top dose of about 77 µM; % is set by controls: 0 for no effect and ±100 for the full control effect
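Human PI5P4Kalpha with substrate in 0.038 M HEPES pH 7.4, 0.28 mM EGTA, 0.1% CHAPS, 5% DMSO; reaction started with 5 microM ATP (final), 60 min at room temperature. ADP formed read by ADP-Glo luminescence.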
GCN5L2 inh: GCN5L2 (KAT2A) acetyltransferase inhibition | Potency, µM (top dose mostly 58.9 µM), for the others: at the top dose activity change, negative = inhibition, usual class: inhibitors | AID 504327 | 390,000 tested, 0.21% active | GCN5L2 HAT assay, ThioGlo1 CoA-SH fluorescence; note: potency is the fitted concentration of half-maximal effect; % is set by controls: 0 for no effect and ±100 for the full control effect
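Free CoA generated was detected with ThioGlo1 (50uM) fluorescence at Ex340nm/Em540nm, read immediately and after 20 min at room temperature. Enzyme, 20 nM in HEPES pH 7.5 buffer, saw compounds 15 min before adding 75uM H3(1-25) peptide and 70uM acetyl-CoA.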
The depositor's hits bear a star; ? = inconclusive; / = no result given; ! = a repeat was not active. Unless noted, calls come from the whole dose curve; as a rule, active = well fitted curve in the direction sought with a large enough effect; inconclusive = small, poorly fitted or top-dose-only effect, or another doubt; inactive = no such curve, though single readings can be large; an effect the other way counts as inactive or inconclusive.

SMILES	VDR inh	Rango dissoc inh	Rango-impB inh	PLK1 PBD block	PI5P4Ka inh	GCN5L2 inh
CCOc1ccccc1N1C(=O)c2ccccc2N/C1=C\N1CCN(C(=O)c2ccco2)CC1	-11.0%	/	/	/	/	/
Cc1ccc(S(=O)(=O)c2nc(C)oc2N2CCOCC2)cc1	-17.2%	0.1%	-2.2%	21.2µM*	-11.8	-1.8%
CCOc1ccc(C(O)(c2ccccc2)C(CN2CCCC2)c2ccccc2)cc1 (stereo unspecified)	?	8.4%	3.1%	5.97µM*	-24.1	-6.8%
Oc1c(C=C2N=c3ccccc3=N2)sc(=S)n1-c1ccc(F)cc1	2.4%	-9.0%	-2.1%	?	12.6	-0.3%
O=C(OCCN1CCOCC1)c1cccnc1	3.7%	-13.9%	2.5%	-3.0%	/	1.12µM*!
CCOC(=O)c1ccc2[nH]c3c(c2c1)CCCC3	6.6%	-5.0%	?	-0.5%	13.7	?
COc1ccc(-c2nc(CS(=O)(=O)CC(=O)NC3CCCCC3C)c(C)o2)cc1 (stereo unspecified)	?	1.2%	-0.5%	23.8µM*	-13.6	-1.8%
N#C/C(=C\c1ccccc1C(F)(F)F)C(=O)Nc1ccccc1	?	-11.7%	1.8%	-8.2%	0.6	-2.1%
Cc1ccccc1OCC(O)Cn1c(Br)nc2c1c(=O)[nH]c(=O)n2C (stereo unspecified)	-3.4%	10.2%	3.2%	1.1%	-1.0	-0.8%
CCCCC(CC)C(=O)Nc1ccc(C)c(O)c1 (stereo unspecified)	?	0.7%	1.7%	29.9µM*	-2.8	-1.9%
Cc1ccc(C=C2C(=O)c3ccccc3C2=O)s1	22.2%	2.2%	-0.8%	16.8µM*	-15.3	-2.8%
CCOC(=O)c1c(C)oc2c1c(CN1CCN(CCO)CC1)c(O)c1ccccc12	?	2.6%	0.5%	1.68µM*	-97.8*	-6.5%
CCN(Cc1ccccc1)C(=O)Cn1c(=O)n(-c2cccc(C)c2)c(=O)c2c1c1cc(OC)ccc1n2C	3.0%	/	/	/	/	-16.8%
CCOc1cc(C(=O)Nc2cc3c(cc2N2CCOCC2)n(C)c(=O)n3C)cc(OCC)c1OCC	-28.8%	-17.8%	0.0%	13.4µM*	-0.8	-4.7%
O=C(CSc1nnc(CN2CCOCC2)n1-c1ccc(Cl)cc1)N1CCc2ccccc21	79.4µM*	-3.3%	0.3%	-12.1%	-4.9	/
C[N+](C)(C)C/C=C1/COCO1	-9.9%	-11.3%	-3.4%	3.36µM*	?	2.0%
Cc1ccnc(NC(c2ccsc2)c2ccc3ccc(C)nc3c2O)c1 (stereo unspecified)	39.8µM*	17.1%	-0.8%	2.99µM*	?	-10.6%
COc1cc(NC(=O)CSc2nccc(C)n2)c(C(=O)O)cc1OC	-10.0%	-7.0%	-0.5%	0.1%	-5.1	-1.7%
COc1ccc(CNc2cc(-c3ccccc3OC)ncn2)c(OC)c1	?	/	/	/	/	-22.0%
CN1CCc2c(c3cnc4cc(Cl)ccc4c3n2C)C1	-18.8%	/	/	/	/	/
CCOC(=O)c1c(NC(=O)c2ccc(Br)o2)sc(C)c1CC	-4.3%	1.4%	-0.6%	-1.3%	0.3	-7.9%
COc1cc(/C=C2\S/C(=N/S(=O)(=O)Cc3ccccc3)NC2=O)c([N+](=O)[O-])cc1OC	-28.0%	-1.3%	?	-17.0%	-15.9	-4.5%
O=C(NCCCN1CCCCC1)C1CCN(c2ncnc3c2nc2n3CCCCC2)CC1	?	2.5%	-1.2%	26.7µM*	-8.3	0.3%
Cc1cn(C2CC3OCC(NC(=O)C(NC(=O)OC(C)(C)C)C(C)OCc4ccccc4)C3O2)c(=O)[nH]c1=O (stereo unspecified)	-1.1%	/	/	/	/	/
Cc1nc(N2CCCC2)ncc1C(=O)N1CCN(c2ccc(Cl)cc2)CC1	1.3%	/	/	/	/	18.6%
O=C1c2c([N+](=O)[O-])cc([N+](=O)[O-])cc2S(=O)N1Cc1ccccc1 (stereo unspecified)	?	17.3%	3.9%	37.7µM*	-60.4*	28.2µM*
N#CSCC(=O)c1cccc2ccccc12	?	18.3%	4.9%	10.6µM*	-3.4	-0.4%
